Laboratory results: PubChem BioAssay
Activity calls are given as the source filed them.

Experiments:
[1] = small molecules captured by biotinylated probe aFSTL3 – biochemical, small-molecule microarray, fluorescence 635/667, stem cell growth factor project, primary screen (AID 1064); settings: higher = more signal;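 also: measures binding of the biotinylated anti-FSTL3 antibody to printed compounds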
[2] = binders from COS7 lysate, DM2A8 probe, primary screen, torsin A project, cell lysate, small-molecule microarray, fluorescence 635/667 (AID 1065); settings: higher = more signal, COS7 lysate expressing mutant human TOR1A
[3] = small molecules captured by biotinylated probe aFGF2 – biochemical, small-molecule microarray, fluorescence 635/667, stem cell growth factor project, primary screen (AID 1067); settings: higher = more signal;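 also: measures binding of biotinylated aFGF2 protein to printed compounds on slides; z-score merges feature fluorescence and signal-to-noise across triplicate slides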
[4] = small molecules captured by biotinylated probe aFGF10 – biochemical, small-molecule microarray, fluorescence 635/667, stem cell growth factor project, primary screen (AID 1071); settings: higher = more signal;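 also: score merges 667 nm spot intensity and signal to noise from triplicate slides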
[5] = target: Neurogenic locus notch homolog protein 2 (Homo sapiens) (UniProt Q04721); assay: small molecules binding Notch2 protein – biochemical, small-molecule microarray, 635 nm fluorescence, stem cell growth factors, primary screen (AID 1073); settings: higher = more signal
[6] = target: Pro-neuregulin-1, membrane-bound isoform (Homo sapiens) (UniProt Q02297); assay: small molecules binding neuregulin-1 protein – biochemical, small-molecule microarray, fluorescence 635/667, psychiatric disease protein project, primary screen (AID 1075); settings: NRG1 binding, 635 nm fluorescence, higher = more signal;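 also: score combines 667 nm spot fluorescence with signal to noise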
[7] = system: Neuregulin-1 EGF-like domain; assay: small molecules binding NRG1 EGF domain – biochemical, small-molecule microarray, 635 nm fluorescence, primary screen (AID 1081); settings: higher = more signal;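 also: binding of the protein to compounds printed on small-molecule microarray slides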
[8] = FRG1 expression reporter modulators in myotubes – cell-based, C2C12 myotubes, firefly/Renilla luciferase, luminescence, FRG1 inhibition for FSHD, primary screen (AID 1084); settings: FRG1 promoter luciferase, higher = more signal, called active from +8 up or from −8 down
[9] = small molecules captured by biotinylated probe aFST – biochemical, small-molecule microarray, fluorescence 635/667, stem cell growth factor project, primary screen (AID 1086); settings: higher = more signal;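 also: score merges 667 nm fluorescence with signal-to-noise of each printed compound spot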
[10] = binders of probe aHhip on microarray, primary screen, stem cell growth factor project, biochemical, small-molecule microarray, fluorescence 635/667 (AID 1087); settings: higher = more signal;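 also: score merges spot fluorescence at 667nm with spot signal to noise ratio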
[11] = system: PRMT1 (protein arginine N-methyltransferase 1); assay: small molecules binding arginine methyltransferase PRMT1 – biochemical, small-molecule microarray, 635 nm fluorescence, primary screen (AID 1088); settings: higher = more signal;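 also: binding of Prmt1 protein to compounds spotted on small-molecule microarray slides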
[12] = growth effects on S. cerevisiae YJM789 – YJM789 clinical isolate, OD600, 24 h, basal, primary screen (AID 1089); settings: higher = more signal, called active from +8 up or from −8 down;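 also: growth of clinical yeast isolate S. cerevisiae YJM 789 seeded 1000 cells per well; test concentration not given here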
[13] = S. pombe growth modifiers, basal conditions – strain 972, OD600, 24 h, no modulator, primary screen (AID 1090);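 also: basal condition with compound alone and no growth modifier present; test concentration not given here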; settings: S. pombe 972 growth, higher = more signal, called active from +8 up or from −8 down
[14] = budding yeast growth modifiers under rapamycin – strain BY4716, OD600, 96 h, primary screen (AID 1091); also: test concentration not given here; settings: S. cerevisiae BY4716 + rapamycin, higher = more signal, called active from +8 up or from −8 down
[15] = target: Torsin-1A-interacting protein 2 (Homo sapiens) (UniProt Q8NFQ8); assay: small molecules binding lysate-expressed LULL1 – cell lysate, human LULL1 lysate, 635/667 nm fluorescence, primary screen (AID 1092); settings: small-molecule microarray, hLULL1 lysate binding, 635 nm fluorescence; higher = more signal;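 also: probe is lysate of COS7 cells overexpressing human LULL1; score merges per-feature 667 nm fluorescence with signal-to-noise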
[16] = optical density change of DRC41 E. coli – strain DRC41, OD650, 24 h, E. coli filamentation project, primary screen (AID 1093);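 also: MC1000 strain lacking acrAB efflux and sulA so SOS filamentation is blocked; test concentration not given here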; settings: E. coli DRC41 growth, higher = more signal, called active from +8 up or from −8 down
[17] = probe aLefty2 binding to arrayed compounds – biochemical, biotinylated probe, 635/667 nm fluorescence, primary screen (AID 1094); settings: small-molecule microarray, higher = more signal;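 also: score merges spot fluorescence near 667 nm with spot signal-to-noise ratio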
[18] = system: Noggin (protein binding on small-molecule microarray); assay: small molecules binding Noggin protein – biochemical, 635/667 nm fluorescence, primary screen (AID 1095); settings: 635 nm fluorescence, higher = more signal;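 also: score merges 667 nm feature fluorescence with signal to noise over triplicate slides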
[19] = target: Neurogenic locus notch homolog protein 3 (Homo sapiens) (UniProt Q9UM47); assay: small molecules binding NOTCH3 protein – biochemical, 635/667 nm fluorescence, primary screen (AID 1096); settings: small-molecule microarray, 635 nm fluorescence, higher = more signal
[20] = probe aEGFR binding to arrayed compounds – biochemical, biotinylated probe, 635/667 nm fluorescence, primary screen (AID 1097); settings: small-molecule microarray, higher = more signal;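 also: probe is a biotinylated anti-EGFR antibody binding compounds printed on slides; score combines fluorescence near 667 nm and signal to noise of each spot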

Chain of Torsin-1A-interacting protein 2 (Homo sapiens) (Q8NFQ8 whole entry, looked up): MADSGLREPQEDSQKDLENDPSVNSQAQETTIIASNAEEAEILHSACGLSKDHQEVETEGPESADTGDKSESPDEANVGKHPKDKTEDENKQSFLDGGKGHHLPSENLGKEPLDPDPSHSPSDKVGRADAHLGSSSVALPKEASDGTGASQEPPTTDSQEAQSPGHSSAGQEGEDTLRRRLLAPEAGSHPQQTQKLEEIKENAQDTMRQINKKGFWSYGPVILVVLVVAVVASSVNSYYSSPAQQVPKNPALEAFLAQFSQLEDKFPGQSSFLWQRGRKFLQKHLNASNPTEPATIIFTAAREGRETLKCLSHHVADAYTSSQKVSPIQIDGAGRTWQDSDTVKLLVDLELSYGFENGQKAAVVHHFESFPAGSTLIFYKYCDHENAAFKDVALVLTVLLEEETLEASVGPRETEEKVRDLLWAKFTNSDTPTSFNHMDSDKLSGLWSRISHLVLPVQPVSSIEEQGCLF
Chain of Neurogenic locus notch homolog protein 3 (Homo sapiens) (Q9UM47 whole entry, looked up): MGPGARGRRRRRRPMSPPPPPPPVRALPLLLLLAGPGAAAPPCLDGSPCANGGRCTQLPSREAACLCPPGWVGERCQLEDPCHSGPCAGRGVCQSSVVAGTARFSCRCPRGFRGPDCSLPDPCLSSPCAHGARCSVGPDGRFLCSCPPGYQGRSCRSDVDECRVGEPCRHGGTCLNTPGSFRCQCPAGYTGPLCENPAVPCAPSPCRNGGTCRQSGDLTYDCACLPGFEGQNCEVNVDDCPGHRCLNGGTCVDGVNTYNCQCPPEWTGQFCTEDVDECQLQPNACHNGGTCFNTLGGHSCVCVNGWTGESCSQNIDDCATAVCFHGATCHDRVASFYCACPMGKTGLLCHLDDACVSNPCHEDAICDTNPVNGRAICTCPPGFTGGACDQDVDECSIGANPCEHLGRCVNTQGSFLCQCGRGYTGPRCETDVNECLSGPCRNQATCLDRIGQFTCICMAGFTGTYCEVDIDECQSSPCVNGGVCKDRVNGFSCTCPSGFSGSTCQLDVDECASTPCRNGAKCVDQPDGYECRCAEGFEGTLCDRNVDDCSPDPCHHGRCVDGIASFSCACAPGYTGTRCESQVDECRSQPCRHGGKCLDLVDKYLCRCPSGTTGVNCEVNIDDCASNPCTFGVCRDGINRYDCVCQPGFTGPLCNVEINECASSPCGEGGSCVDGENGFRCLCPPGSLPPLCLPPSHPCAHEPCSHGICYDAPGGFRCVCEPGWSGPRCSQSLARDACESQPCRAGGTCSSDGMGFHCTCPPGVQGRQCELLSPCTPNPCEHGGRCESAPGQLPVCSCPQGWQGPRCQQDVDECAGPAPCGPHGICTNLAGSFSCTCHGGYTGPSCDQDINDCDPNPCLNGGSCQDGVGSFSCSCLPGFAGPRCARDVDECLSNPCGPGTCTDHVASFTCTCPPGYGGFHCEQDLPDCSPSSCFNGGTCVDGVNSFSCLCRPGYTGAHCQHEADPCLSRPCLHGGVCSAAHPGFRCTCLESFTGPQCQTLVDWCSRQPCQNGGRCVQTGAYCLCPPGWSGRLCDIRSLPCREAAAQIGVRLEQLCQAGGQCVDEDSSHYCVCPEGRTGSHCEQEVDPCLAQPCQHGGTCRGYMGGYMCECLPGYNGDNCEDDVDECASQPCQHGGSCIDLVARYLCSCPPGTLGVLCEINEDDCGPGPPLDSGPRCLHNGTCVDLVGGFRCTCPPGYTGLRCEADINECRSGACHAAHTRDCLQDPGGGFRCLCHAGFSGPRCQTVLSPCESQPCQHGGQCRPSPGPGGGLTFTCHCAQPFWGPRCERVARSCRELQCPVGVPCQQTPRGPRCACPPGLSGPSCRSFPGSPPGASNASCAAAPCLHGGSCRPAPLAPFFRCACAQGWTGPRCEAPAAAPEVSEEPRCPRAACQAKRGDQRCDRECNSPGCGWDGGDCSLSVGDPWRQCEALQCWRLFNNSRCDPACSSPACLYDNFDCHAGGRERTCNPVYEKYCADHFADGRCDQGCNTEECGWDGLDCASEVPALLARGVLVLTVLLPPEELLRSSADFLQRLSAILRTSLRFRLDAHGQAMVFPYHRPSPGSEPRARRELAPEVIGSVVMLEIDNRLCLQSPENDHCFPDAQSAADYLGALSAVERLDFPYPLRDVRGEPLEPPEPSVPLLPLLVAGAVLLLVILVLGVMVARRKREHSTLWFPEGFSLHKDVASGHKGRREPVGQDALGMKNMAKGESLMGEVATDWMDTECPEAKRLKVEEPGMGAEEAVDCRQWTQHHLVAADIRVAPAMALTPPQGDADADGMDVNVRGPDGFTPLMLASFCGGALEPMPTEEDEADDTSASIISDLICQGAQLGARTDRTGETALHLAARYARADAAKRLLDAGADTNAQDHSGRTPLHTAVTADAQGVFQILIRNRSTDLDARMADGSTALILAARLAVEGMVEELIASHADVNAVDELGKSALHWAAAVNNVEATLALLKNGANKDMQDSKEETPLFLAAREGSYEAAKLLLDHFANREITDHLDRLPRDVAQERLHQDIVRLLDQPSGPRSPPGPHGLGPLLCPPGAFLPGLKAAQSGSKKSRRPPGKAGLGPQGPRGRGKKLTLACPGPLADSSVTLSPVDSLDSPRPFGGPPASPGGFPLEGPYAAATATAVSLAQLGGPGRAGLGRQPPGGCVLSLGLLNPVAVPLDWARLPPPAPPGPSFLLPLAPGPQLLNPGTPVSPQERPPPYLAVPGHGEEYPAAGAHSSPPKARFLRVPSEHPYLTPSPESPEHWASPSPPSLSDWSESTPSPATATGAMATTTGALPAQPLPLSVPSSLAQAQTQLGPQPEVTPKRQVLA
Chain of Pro-neuregulin-1, membrane-bound isoform (Homo sapiens) (Q02297 whole entry, looked up, the tested form may be a part, canonical isoform): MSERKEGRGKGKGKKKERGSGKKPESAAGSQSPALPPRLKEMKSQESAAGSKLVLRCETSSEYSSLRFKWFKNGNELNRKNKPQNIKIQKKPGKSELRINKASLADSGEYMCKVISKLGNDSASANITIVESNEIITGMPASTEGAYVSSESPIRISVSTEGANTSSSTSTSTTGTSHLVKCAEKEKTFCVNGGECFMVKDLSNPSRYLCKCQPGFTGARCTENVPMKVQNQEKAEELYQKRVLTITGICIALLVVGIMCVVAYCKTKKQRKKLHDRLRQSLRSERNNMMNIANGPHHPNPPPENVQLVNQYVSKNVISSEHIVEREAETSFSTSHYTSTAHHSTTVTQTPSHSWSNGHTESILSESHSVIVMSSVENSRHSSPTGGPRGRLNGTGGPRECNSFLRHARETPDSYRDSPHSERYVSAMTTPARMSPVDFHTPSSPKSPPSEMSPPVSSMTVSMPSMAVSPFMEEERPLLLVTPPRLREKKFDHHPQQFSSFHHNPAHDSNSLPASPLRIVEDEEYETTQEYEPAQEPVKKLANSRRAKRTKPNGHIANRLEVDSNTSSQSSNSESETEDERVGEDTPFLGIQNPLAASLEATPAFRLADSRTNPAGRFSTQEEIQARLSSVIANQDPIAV

| Compound | composite z-score [1] | composite z-score [2] | composite z-score [3] | composite z-score [4] | composite z-score [5] | composite z-score [6] | composite z-score [7] | z-score [8] | composite z-score [9] | composite z-score [10] | composite z-score [11] | z-score [12] | z-score [13] | z-score [14] | composite z-score [15] | z-score [16] | composite z-score [17] | composite z-score [18] | composite z-score [19] | composite z-score [20] |
| --- | --- | --- | --- | --- | --- | --- | --- | --- | --- | --- | --- | --- | --- | --- | --- | --- | --- | --- | --- | --- |
| COCCOC(=O)N1C(=O)[C@@]2(c3cc(C#CC4=CCCCC4)ccc31)[C@H](C(N)=O)[C@H]1C(=O)O[C@H](c3ccccc3)[C@H](c3ccccc3)N1[C@@H]2c1ccc(OCCO)cc1 | -0.809 | 0.897 | -0.0009 | 0.806 | 0.254 | 0.514 | 1.19 | -0.408 (inactive) | -0.335 | -0.237 | 1.54 | 1.44 (inactive) | 1.28 (inactive) | 3.59 (inactive) | 1.6 | -0.385 (inactive) | -0.399 | 0.904 | 1.01 | -0.238 |
| CCCCC=C[C@@H](NC(=O)Oc1cccc(C(F)(F)F)c1)c1ccccc1 | 1.56 | 0.974 | 0.84 | 1.03 | 1.55 | 1.47 | 1.11 | -3.84 (inactive) | 2.02 | 2.27 | 0.745 | 1.06 (inactive) | 0.0148 (inactive) | 1.01 (inactive) | 0.277 | -2.21 (inactive) | 0.839 | -0.0732 | 1.08 | 0.4 |
| COC(=O)c1c(CC[C@@H](CO)NC(=O)N2CCC[C@H]2Cn2cc(-c3ccccn3)nn2)oc(C(C)=O)c1C(=O)OC | -0.508 | -0.0298 | -0.1 | 0.639 | -0.357 | 0.963 | 0.808 | 0.634 (inactive) | -0.0939 | -0.0427 | 0.986 | -0.833 (inactive) | 0.195 (inactive) | -1.46 (inactive) | 3.03 | 1.25 (inactive) | -0.155 | 0.81 | -0.126 | -0.13 |
| O=C1OCCC/C=C\[C@H]2OC34C=CCN(Cn5nnc6ccccc65)C(=O)[C@H]3N(CCCCCCO)C(=O)[C@@H]4C12 (stereo not given in full) | 0.144 | 1.57 | -0.167 | -1.04 | -0.969 | 0.0553 | 1.25 | -0.584 (inactive) | -0.582 | -0.273 | 0.827 | -3.24 (inactive) | -0.0541 (inactive) | -1.28 (inactive) | 3.5 | 2.87 (inactive) | -0.181 | -0.272 | -0.269 | -0.224 |
| O=C1OCCC/C=C\[C@H]2OC34C=CCN(Cn5nnc6ccccc65)C(=O)[C@H]3N(CCO)C(=O)[C@@H]4C12 (stereo not given in full) | -0.335 | -1.46 | -0.206 | 0.0278 | -0.918 | 1.21 | 1.16 | 0.356 (inactive) | -0.486 | 0.382 | -0.614 | 0.744 (inactive) | -0.0999 (inactive) | -0.277 (inactive) | 1.41 | 2.83 (inactive) | 0.478 | -0.708 | -0.571 | -0.0015 |
| COCCOC(=O)N1C(=O)[C@@]2(c3cc(C#CCCO)ccc31)[C@H](C(=O)N1CCN(c3ncccn3)CC1)[C@H]1C(=O)O[C@H](c3ccccc3)[C@H](c3ccccc3)N1[C@@H]2c1ccccc1OCCO | -0.545 | 0.217 | -0.0546 | 0.537 | 1.3 | 1.37 | 1.15 | -0.428 (inactive) | 0.335 | -0.0296 | 1.55 | 0.335 (inactive) | 0.411 (inactive) | 3.34 (inactive) | 2.98 | 1.84 (inactive) | -0.114 | 0.791 | 0.846 | 0.268 |
| COCCOC(=O)N1C(=O)[C@@]2(c3cc(C#CC4=CCCCC4)ccc31)[C@H](c1ccc(O)cc1)N1[C@H](c3ccccc3)[C@H](c3ccccc3)OC(=O)[C@H]1[C@@H]2C(N)=O | -0.456 | 0.185 | -0.0899 | 0.54 | 0.592 | 0.324 | 0.978 | 0.189 (inactive) | 0.327 | 0.154 | 1.56 | 0.893 (inactive) | 0.358 (inactive) | 0.918 (inactive) | 1.84 | -0.603 (inactive) | -0.388 | 1.63 | 1.1 | -0.11 |
| O=C1O[C@H](c2ccccc2)[C@H](c2ccccc2)N2[C@H]1[C@@H](C(=O)Nc1nc3ccccc3s1)[C@]1(C(=O)Nc3ccc(C#CC4(O)CCCCCC4)cc31)[C@H]2c1ccc(OCCO)cc1 | -0.317 | 0.792 | -0.129 | 0.805 | 0.642 | 1.7 | 1.06 | 1.97 (inactive) | 0.395 | 0.0413 | 1.56 | 1.22 (inactive) | 1.76 (inactive) | 1.76 (inactive) | 2.2 | 0.546 (inactive) | 0.0317 | 0.986 | 1.02 | 0.0589 |
| COC(=O)[C@@]1(Cc2ccc(F)cc2)[C@@H]2[C@@H](CC(=O)[C@H]2CC(=O)C(=O)N(C)C)CN1C(=O)c1ccccc1 | 0.367 | -0.178 | 0.287 | 0.855 | 1.76 | 1.3 | 1.18 | -0.439 (inactive) | 2.33 | 0.33 | 0.781 | 0.658 (inactive) | 2.12 (inactive) | 2.7 (inactive) | 2.43 | -0.874 (inactive) | 0.288 | 0.221 | 1.08 | 0.4 |
